Bioassay records: PubChem, National Center for Advancing Translational Sciences (NCATS)
G9a inh = inhibitors of human histone lysine methyltransferase G9a. AID 504332. G9a H3K9 monomethylation, AlphaScreen, 2 h. 8.8% of 350,000 active. Potency, µM (highest dose often 102 µM), for inactives: top-dose activity, negative = inhibition, hits mostly inhibitors; also: potency is read from the fitted curve at half-maximal effect; % is scaled to controls: 0 for no effect and ±100 for the full control effect; nearly all actives have a fitted effect of over 75% in size
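AlphaScreen read-out: biotin-H3K9 peptide (500 nM) methylation by 20 nM enzyme with 20 uM SAM, 2 h at room temperature after 15 min compound preincubation; anti-monomethyl H3K9 antibody plus donor/acceptor beads, 10 min dark.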
PI5P4K alpha inh = PI5P4K alpha (human) kinase inhibition. P48426. max response, %. PI5P4Kalpha enzyme, ADP-Glo luminescence, 60 min; stronger effect = lower value. 1.2% of 330,000 active; active = max response of -50% or lower; inconclusive = between -30% and -50%; inactive = -30% or higher; also: value at the top dose of about 77 µM; % is scaled to controls: 0 for no effect and ±100 for the full control effect
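Luminescence from ADP-Glo served as readout of PI5P4Kalpha activity in a qHTS format. Reaction: enzyme, substrate, compound, ATP at 5 microM final, 60 min at RT.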
PLK1 PBD inh = blocks phosphopeptide binding to human PLK1 polo-box domain. Potency, µM, for the others: max response, negative = inhibition, most hits filed as inhibitors. 2.8% of 360,000 active. Plk1 PBD binding of FITC phosphopeptide, fluorescence polarization; also: potency is read from the fitted curve at half-maximal effect; series mostly up to about 57 µM; % is scaled to controls: 0 for no effect and ±100 for the full control effect; nearly all actives have a fitted effect of over 65% in size
Target sequence (P53350 whole entry, looked up, the tested form may be a part): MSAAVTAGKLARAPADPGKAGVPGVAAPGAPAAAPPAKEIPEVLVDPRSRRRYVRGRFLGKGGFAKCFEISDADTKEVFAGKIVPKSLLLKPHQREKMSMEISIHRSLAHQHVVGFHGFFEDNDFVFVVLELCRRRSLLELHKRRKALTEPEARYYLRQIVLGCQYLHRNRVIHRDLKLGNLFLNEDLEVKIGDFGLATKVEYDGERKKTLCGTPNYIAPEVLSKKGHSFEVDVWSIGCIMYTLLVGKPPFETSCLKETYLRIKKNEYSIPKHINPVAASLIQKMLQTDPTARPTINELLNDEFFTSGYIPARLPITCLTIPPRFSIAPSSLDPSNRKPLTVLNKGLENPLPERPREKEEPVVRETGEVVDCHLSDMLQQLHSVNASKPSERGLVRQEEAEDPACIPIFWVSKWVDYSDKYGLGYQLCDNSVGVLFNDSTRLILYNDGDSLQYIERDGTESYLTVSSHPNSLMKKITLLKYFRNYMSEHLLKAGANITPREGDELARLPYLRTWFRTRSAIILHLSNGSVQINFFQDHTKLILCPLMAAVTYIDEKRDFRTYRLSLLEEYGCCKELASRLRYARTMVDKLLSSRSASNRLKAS
HP1b chromo inh = HP1-beta chromodomain-methylated histone interaction inhibition. AlphaScreen HP1-beta / biotin-H3K9me3 peptide binding. AID 540317. 0.56% of 390,000 active. P83916. Potency, µM (titrated, usually from 114 µM), for the others: at the top dose activity change, negative = inhibition, actives largely listed as inhibitors; also: potency is read from the fitted curve at half-maximal effect; nearly all actives have a fitted effect of over 70% in size
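HP1-beta protein (50 nM final) preincubated 30 min at room temperature with biotinylated H3(1-18)K9me3 peptide (50 nM) in PBS pH 7.4, 0.01% Tween-20, then compound added for 30 min. AlphaScreen streptavidin donor/nickel chelate acceptor beads (10 ug/mL final), 30 min dark, luminescence read.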
JMJD2A Tudor inh = blocks the human JMJD2A Tudor domain; O75164; AlphaScreen JMJD2A-Tudor / H3K4me3 peptide binding; Potency, µM (series often up to 114 µM), without a hit: at the highest dose activity change, negative = inhibition, usual class: inhibitors; 4.4% of 390,000 active; AID 504339; also: potency is read from the fitted curve at half-maximal effect; % is scaled to controls: 0 for no effect and ±100 for the full control effect; nearly all actives have a fitted effect of over 50% in size
BAZ2B block = BAZ2B (human) inhibition | Potency, µM (titrated, usually from 114 µM), inactives show at the top dose activity change, negative = inhibition, usual class: inhibitors | AlphaScreen BAZ2B-H3K14Ac peptide displacement | AID 504333 | Q9UIF8 | 4.4% of 360,000 active; also: potency is read from the fitted curve at half-maximal effect; % is scaled to controls: 0 for no effect and ±100 for the full control effect; nearly all actives have a fitted effect of over 60% in size
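AlphaScreen luminescence quantifies BAZ2B engagement of H3K14Ac peptide; the protein and biotinylated peptide are both at 50 nM final, buffer PBS pH 7.4 with 0.01% Tween-20, all steps at room temperature.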
An asterisk follows results filed as active; ? = inconclusive; · = not tested or not shown; [ ] = another dose, or the depositor's remark. A selection: hits, their analogues and other compounds. The true share with any hit is near 12%. Unless noted, calls follow the shape of the dose curve; as a rule, active = well fitted curve in the direction sought with a large enough effect; inconclusive = small, poorly fitted or top-dose-only effect, or another doubt; inactive = no such curve, though single readings can be large; an effect the other way counts as inactive or inconclusive.

SMILES	G9a inh	PI5P4K alpha inh	PLK1 PBD inh	HP1b chromo inh	JMJD2A Tudor inh	BAZ2B block
COc1ccc(NC(=O)c2nn(C)c3c2CS(=O)(=O)c2ccccc2-3)cc1Cl	-30%[59 µM]	·	·	28%	-19%	-5%
Cc1cccc(NC(=O)c2ccc(F)c(S(=O)(=O)NCc3ccco3)c2)c1	50µM*	-1	-15%	16%	-27%	?
Nc1cccc([N+](=O)[O-])c1	13%	1	0%	37%	-9%	-30%
CN(C)C(=O)c1ccc(NC(=O)CN2C(=O)NC3(CCCc4ccccc43)C2=O)cc1 (configuration not stated)	-5%[59 µM]	5	-5%	33%	-5%	1%
Cc1ccc(-n2sc3ccccc3c2=O)cc1S(=O)(=O)N1CCCCC1	0.89µM*	-111*	0.84µM*	?	7.9µM*	5.6µM*
COc1ccc(-n2c(COc3ccc(C)cc3)nnc2SCC(N)=O)cc1	32µM*	2	-2%	34%	-16%	0%
C=CCc1cccc(C=Nc2cc(Br)ccc2O)c1O	45µM*	1	19%	9%	?	?
COC(=O)c1c(N)sc(C(=O)NCCc2ccccc2)c1C	?	-8	21µM*	14%	-10%	-35%
N#C/C(=C\c1c(Oc2ccc(Br)cc2)nc2ccccn2c1=O)c1nc2ccccc2s1	2.8µM*	·	·	20%	-33%	-10%
O=C(Nc1ccc(F)cc1)c1ccccc1F	0%[59 µM]	·	-3%	20%	6%	-31%
CCOc1ccccc1NC(=O)NCCC1=CCCCC1	30%	4	-15%	27%	-9%	-10%
O=C(NCCc1nc2ccccc2n1Cc1c(F)cccc1Cl)c1ccco1	-30%[59 µM]	·	·	14%	?	-16%
Nc1ccccc1SC(CC(=O)c1ccccc1)c1ccccc1 (configuration not stated)	·	-7	?	·	·	·
Brc1cc2c(cc1-c1nc3ccccc3s1)OCO2	40µM*	18	?	-9%	6%	26%
COC(=O)c1c(Oc2ccc(OC)cc2)nnc(-c2ccccc2)c1-c1ccccc1	-34%[59 µM]	·	·	22%	-15%	-19%
NC(=O)c1ccc(NC(=O)CSc2nncn2-c2ccccc2)cc1	22µM*	49	-14%	22%	-6%	-2%
COc1ccc(C2=NN(C(C#N)c3ccc(OC)c(OC)c3)C(c3ccccc3)C2)cc1 (configuration not stated)	?	0	-5%	101%	7%	58%
CN1CCN(CCNC(=O)Nc2ccccc2C(F)(F)F)CC1	-41%	1	-7%	28%	-3%	7%
Cc1c(Cl)cccc1NC(=O)CN1C(=O)CSc2ccc(S(=O)(=O)N3CCCC3)cc21	-28%[59 µM]	·	·	28%	-8%	-21%
CC12CC3CC(C)(C1)CC(C(=O)NCc1ccco1)(C3)C2	-6%	4	27µM*	-6%	-22%[57.1 µM]	-13%
Cc1nc2c(O)cccc2cc1CO	10µM*	2	0%	6%	4.5µM*	-37%
Cc1cccc(C)c1NC(=O)C1c2ccccc2OCC(=O)N1Cc1ccc2c(c1)OCO2 (configuration not stated)	·	-3	-4%	·	·	·
COc1ccc(-c2cc(-c3ccc(OC)cc3)nc(-c3ccc4c(c3)NC(=O)CO4)c2)cc1	-32%[2.33 µM]	·	-2%	27%	-13%	-7%
COCCN1C(=O)C(=O)/C(=C(/O)c2ccc(S(=O)(=O)N3CCOCC3)cc2)C1c1cccc(OC)c1 (configuration not stated)	71µM*	-4	-9%	47%	-15%	-4%[57.1 µM]
CC(C)CC1=NN(C(=O)c2ccncc2)C(O)(C(F)(F)F)C1 (configuration not stated)	2%	-17	24µM*	10%	40µM*	1%
SMILES	G9a inh	PI5P4K alpha inh	PLK1 PBD inh	HP1b chromo inh	JMJD2A Tudor inh	BAZ2B block
Cc1ccc(C(C)(O)CS(=O)(=O)Cc2ccccc2)cc1 (configuration not stated)	56µM*	0	-12%	66%	-5%	-25%
COc1ccc(NC(=S)N(CCC(C)C)C2CCN(C(C)C)CC2)cc1Cl	5µM*	-4	2.1µM*	11%	-35%	-9%
O=c1cnc2cnc(Nc3ccccc3)nc2n1CCc1ccccc1	4%[0.501 µM]	·	·	·	·	·
CCCN(C(=O)COC(=O)CSc1ccc([N+](=O)[O-])cc1)C1CCS(=O)(=O)C1 (configuration not stated)	22%[12.7 µM]	?	11µM*	?	56µM*	-3%
CC1(C)CC(N=c2cc(-c3ccccc3)oc3ccc(Cl)cc23)CC(C)(C)N1	71µM*	2	1%	19%	-23%	?
Cc1cc2c(c(=O)n1C1CC1)C(c1cccc(Cl)c1)C(C#N)=C(N)O2 (configuration not stated)	-35%	-2	0%	50%	-12%	-4%
Cc1ccc(OCC(=O)NCCCNC(=O)COc2ccc(C)cc2)cc1	35µM*	0	-5%	22%	-2%	-26%
CCN(CC)CCCNC(=O)c1ccc(N2CCCCC2)c(NS(=O)(=O)c2ccc(C)cc2)c1	79µM*	3	-7%	40%	-19%	?
Cc1nc2ccc(S(=O)(=O)CCC(=O)Nc3ccc(C)c(C)c3)cc2s1	?	·	·	35%	-24%	-31%
Cc1cc(N2C(=O)C(O)=C(C(=O)c3ccc(C)o3)C2c2ccc([N+](=O)[O-])cc2)no1 (configuration not stated)	45µM*	-9	-8%	16%	-21%	-29%
CCN(CC)CCOCCOc1ccccc1F	-6%	·	-1%	15%	-17%	?
COC(=O)[C@@]1(Cc2ccc(OC)cc2)[C@H]2c3cc(C(=O)N4CCCC4)n(Cc4ccc(OC)c(OC)c4)c3C[C@H]2CN1C(=O)c1ccccc1	45µM*	·	·	·	·	?
Cc1ccc(NC(=O)Cn2c(=O)ccc3cc(S(=O)(=O)N4CCCC4)ccc32)cc1N(C)C	2%[59 µM]	·	·	25%[57 µM]	-1%	4%
COc1ccc(NS(=O)(=O)c2ccc(NC(=S)NCC3CCCO3)cc2)cc1 (configuration not stated)	-2%	-1	-20%	7%	-21%	7%
O=C(CCNC(=O)c1ccccc1Cl)N/N=C\c1ccc(O)cc1	0%	-12	12µM*	7%	-24%[11.4 µM]	-14%
CCCCC(O)C(=O)Nc1cc(C(F)(F)F)ccc1Cl (configuration not stated)	·	·	·	·	0%	·
CC(=O)Nc1c(C(=O)Nc2cccc(C)c2)nnn1-c1ccc(C)cc1	6%[59 µM]	·	·	53%	-23%	2%
COc1ccc(NC(=O)c2ccccc2N(Cc2ccccc2)S(C)(=O)=O)c(OC)c1	2%[59 µM]	3	2%	31%	-7%	-34%
CCOc1ccc(NC(=O)c2ccc(NC(=O)c3cn4c5c(c(N6CCN(C)CC6)c(F)cc5c3=O)OCC4C)cc2)cc1 (configuration not stated)	50µM*	-12	12%	7%	-11%	-32%
O=C1OCc2ccc(NC(=O)c3ccccc3C(=O)O)cc21	?	-1	-11%	10%	-11%	-18%
CCOCC(=O)Nc1nnc(COC)s1	19%[59 µM]	·	-1%	7%	-20%	2%
